# Bioassay records as filed in PubChem.
# Rows were chosen to be rich in hits. Some 1.6% of all compounds tested hit in one or more screens of this group.
# KCNQ2 enhance – potentiators of rat KCNQ2 potassium channel. Potassium voltage-gated channel subfamily KQT member 2 (Rattus norvegicus), O88943. CHO-K1 KCNQ2, FluxOR thallium flux fluorescence; active compounds read high. B-score at 10 µM. 310,000 compounds, 0.54% hits. AID 2239, 2010;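 active means fluorescence ratio B-score at least 3 SD of library B-scores, with initial fluorescence B-score within 3 of them, cut at about 5.3 in these data; same plate scores as AID 2156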;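 further: B-score of peak minus minimum over baseline fluorescence ratio after K+ and Tl+ stimulus; positive B-score means potentiation of KCNQ2 with more thallium influx and brighter signal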
# KCNQ2 inh – rat KCNQ2 potassium channel inhibitors, primary screen, cell-based, CHO-K1, FluxOR thallium flux, B-score. Potassium voltage-gated channel subfamily KQT member 2 (Rattus norvegicus), O88943. 20 min; active compounds read low. B-score at 10 µM. 310,000 compounds, 1.1% hits. AID 2156, 2009;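 active means fluorescence ratio B-score at most minus 3 library SDs, with starting brightness B-score within 2 library SDs, cut at about -5.5 in these data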
# Kir21 confirm – mouse Kir2.1 channel blockers, retest, confirmation, cell-based, FluxOR thallium flux, duplicate | shares compounds with KCNQ2 enhance | Kir2.1-expressing cells, FluxOR thallium flux fluorescence; active compounds read low | Tl flux remaining, % of negative control (active compounds read low), % at 10 µM | 2,300 compounds, 41% hits | AID 2032, 2009;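 active means Primary-screen hit whose thallium flux fell at least 3 control SD below untreated wells in both duplicates, with normal baseline fluorescence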;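 further: 0% = blank wells without stimulus and 100% = stimulated no-compound controls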
# Target sequence (P35561 whole entry, looked up): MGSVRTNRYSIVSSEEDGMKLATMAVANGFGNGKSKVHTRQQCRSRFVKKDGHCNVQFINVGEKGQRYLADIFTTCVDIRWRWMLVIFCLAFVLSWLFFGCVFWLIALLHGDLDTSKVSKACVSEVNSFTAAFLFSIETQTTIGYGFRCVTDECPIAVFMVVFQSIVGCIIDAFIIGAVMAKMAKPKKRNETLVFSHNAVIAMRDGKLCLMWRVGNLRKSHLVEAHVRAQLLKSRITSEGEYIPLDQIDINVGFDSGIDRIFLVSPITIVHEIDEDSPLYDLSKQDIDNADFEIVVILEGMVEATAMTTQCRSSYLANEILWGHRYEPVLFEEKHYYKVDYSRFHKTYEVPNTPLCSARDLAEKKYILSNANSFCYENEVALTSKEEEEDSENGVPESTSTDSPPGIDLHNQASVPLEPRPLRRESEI
# HEK293 Tl flux – parental HEK293 activity in Kir2.1 inhibitor counter-screen | parental HEK293 cells, FluxOR thallium flux fluorescence; 0% = unstimulated blank wells | FluxOR signal as % of negative control (100 = no effect), % at 10 µM | 2,300 compounds, 19% hits | shares compounds with KCNQ2 enhance;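 active means dye signal at least 3 control SD above or below untreated wells in both duplicates, raw fluorescence within 3, either direction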;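 further: percent is based on the flux ratio of peak minus minimum fluorescence over baseline F0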
# CHO-K1 ctr – nonspecific thallium flux increase in parental CHO-K1, confirmation, counter-screen for KCNQ2 potentiator project, cell-based, FluxOR thallium flux, duplicate. parental CHO-K1 cells, FluxOR thallium flux fluorescence; zero = vehicle mean+3SD, 100% = vehicle-minus-blank window. shares compounds with KCNQ2 enhance. 1,200 compounds, 43% hits. activity increase over 3SD of controls, % at 10 µM;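 active means signal rise of at least 3 SD above the untreated control mean, in both duplicate wells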;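 further: counter screen of KCNQ2 potentiator hits so any rise reflects channel-independent effects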
# KCNQ1 sel pot – human KCNQ1 channel potentiation off-target, confirmation, selectivity assay for KCNQ2 potentiator project, cell-based, CHO, FluxOR thallium flux | AID 2283, 2010 | shares compounds with KCNQ2 enhance | activation over 3SD threshold, % at 10 µM | CHO KCNQ1 stable, FluxOR thallium flux fluorescence; beyond 3SD, as % of vehicle-control signal | 1,200 compounds, 28% hits;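 active means fluorescence ratio rise of at least 3 SD of vehicle wells above their mean, in both replicate wells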;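 further: 0% = vehicle mean plus 3 SD and 100% = vehicle minus unstimulated blank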
# KCNQ2 pot conf – rat KCNQ2 channel potentiators, confirmation, cell-based, CHO, FluxOR thallium flux, duplicate; shares compounds with KCNQ2 enhance; CHO-KCNQ2 cells, FluxOR thallium flux fluorescence; potentiation, less the hit threshold, % at 10 µM; 1,200 compounds, 68% hits; AID 2287, 2010;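 active means fluorescence ratio rising 3 SD or more over the vehicle control mean in both replicates, plus primary screen hit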;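 further: peak minus minimum thallium fluorescence divided by baseline after K/Tl stimulus; 0% = vehicle mean plus 3 SD and 100% = vehicle minus unstimulated blank difference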
# Kir21 spec – mouse Kir2.1 channel activation off-target, confirmation, selectivity assay for KCNQ2 potentiator project, cell-based, HEK293, FluxOR thallium flux; shares compounds with KCNQ2 enhance; HEK293 Kir2.1, FluxOR thallium flux fluorescence; activity over 3SD threshold, % at 10 µM; 1,200 compounds, 2% hits;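 active means fluorescence ratio rise of at least 3 SD above the vehicle-control mean, seen in both replicates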;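 further: 0% = vehicle mean plus 3 SD and 100% = vehicle minus no-stimulus blank window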
# KCNQ2 W236L MoA – potentiators of retigabine-insensitive KCNQ2 W236L, mechanism study for KCNQ2 potentiator project, cell-based, rat KCNQ2 W236L, CHO, automated patch clamp. shares compounds with KCNQ2 enhance. automated patch clamp current. current increase over 3SD of negative controls (%), active compounds read high, % at 25 µM. 940 compounds, 10% hits;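 active means current increase at least 3 SD of the untreated controls above them in both duplicate recordings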
# The depositor's hits bear a star; i = inactive; nt = no result shown.
SMILES,KCNQ2 enhance,KCNQ2 inh,Kir21 confirm,HEK293 Tl flux,others
O=C(Nc1sc2c(c1C(=O)O)CCCC2)c1cccc(Cl)c1,5.44*,i,i,i,CHO-K1 ctr=-14.8;KCNQ1 sel pot=-32.3;KCNQ2 pot conf=4.9*;Kir21 spec=-34.0;KCNQ2 W236L MoA=i
O=C(NNc1cccc(Cl)c1)c1cccnc1Oc1ccccc1,2.89,i,nt,nt,
O=c1c2ccccc2nc(-c2ccc(Cl)c(Cl)c2)n1O,14.6*,i,i,313.5%*,CHO-K1 ctr=-13.3;KCNQ1 sel pot=-10.2;KCNQ2 pot conf=49.7*;Kir21 spec=-30.4;KCNQ2 W236L MoA=i
COCCCN1C(=O)c2ccc(C(=O)OCC(=O)N(CCC#N)c3cc(C)cc(C)c3)cc2C1=O,0.69,i,nt,nt,
OC(CNCc1ccco1)COc1ccccc1 (stereo unspecified),nt,i,nt,nt,
Cc1[nH]c(-c2ccccn2)nc(=S)c1Cl,11.1*,i,i,298.5%*,CHO-K1 ctr=-8.9;KCNQ1 sel pot=-7.2;KCNQ2 pot conf=42.5*;Kir21 spec=-18.4;KCNQ2 W236L MoA=i
CC(C)c1ccc(NC2CCCN(C(=O)c3cnsn3)C2)cc1 (stereo unspecified),nt,i,nt,nt,
Cc1ccc(C)c(NC(=S)NNC(=O)c2csc3c2CCC(C)C3)c1 (stereo unspecified),6.62*,i,i,171.0%*,CHO-K1 ctr=-19.0;KCNQ1 sel pot=-32.6;KCNQ2 pot conf=-4.5;Kir21 spec=-39.9;KCNQ2 W236L MoA=i
O=C(O)CCC(=O)NNc1nc(-c2ccccc2)c2cc(Cl)ccc2n1,nt,i,nt,nt,
COc1cccc(C(=O)NCC(=O)N2CCC3(CC2)NCCc2[nH]cnc23)c1,0.02,i,nt,nt,
Cc1ccc(NC(=O)COC(=O)C2CC2C)c(S(=O)(=O)N2CCCCC2)c1 (stereo unspecified),5.35*,i,i,i,CHO-K1 ctr=-13.8;KCNQ1 sel pot=-17.2;KCNQ2 pot conf=-23.0;Kir21 spec=-49.7
CCCNC(=O)NC(=O)CN1C(=O)NC(C)(c2ccc3ccccc3c2)C1=O (stereo unspecified),0.27,i,nt,nt,
S=c1nc(C2CC2)[nH]c2ccccc12,15.6*,i,i,341.0%*,CHO-K1 ctr=16.6*;KCNQ1 sel pot=-10.9;KCNQ2 pot conf=46.2*;Kir21 spec=-17.9;KCNQ2 W236L MoA=i
O=C(Nc1ccc(Oc2cccc3ccccc23)cc1)c1ccco1,6.38*,i,i,i,CHO-K1 ctr=-7.0;KCNQ1 sel pot=-18.4;KCNQ2 pot conf=-10.4;Kir21 spec=-37.1;KCNQ2 W236L MoA=i
CCOc1nc(C)cc(C)c1S(=O)(=O)c1ccc(Cl)cc1,1.12,i,52.5%*,i,
S=c1[nH]nc(-c2cccs2)n1/N=C/c1c(Cl)cccc1Cl,7.36*,i,i,i,CHO-K1 ctr=-4.5;KCNQ1 sel pot=-19.8;KCNQ2 pot conf=7.3*;Kir21 spec=-37.9;KCNQ2 W236L MoA=i
Cc1nn(C(C)C(=O)N2CCN(c3ccccn3)CC2)c(=O)c2cc3occc3n12 (stereo unspecified),1.02,i,nt,nt,
CCc1nc(SCC(=O)c2ccc(Cl)s2)c2oc3ccccc3c2n1,10.1*,i,i,i,CHO-K1 ctr=-10.6;KCNQ1 sel pot=53.6*;KCNQ2 pot conf=-17.1;Kir21 spec=-37.2
COC(=O)[C@H](Cc1ccccc1)NC(=O)c1cc(COc2c(F)cccc2F)on1,1.93,i,nt,nt,
O=C(Nc1cccc(Cl)c1N1CCOCC1)c1ccc(Br)o1,nt,i,nt,nt,
CCCCOc1ccc(C(=O)NCC(=O)NC2CCN(Cc3ccccc3)CC2)cc1,0.67,i,nt,nt,
Cc1ccc(/C(=N/Nc2nc3ccccc3s2)C2=C(O)c3ccccc3C2=O)cc1,0.85,i,i,i,
O=C(NCC(c1ccc(F)cc1)N1CCOCC1)c1cc(F)c(F)c(F)c1F (stereo unspecified),nt,i,nt,nt,
COc1ccc(CCC(C)NCc2cccc(Br)c2)cc1 (stereo unspecified),nt,i,24.0%*,i,
C/C=C/c1ccc(OCC(O)CN(C)Cc2ccc(SC)cc2)c(OC)c1 (stereo unspecified),nt,i,i,i,
SMILES,KCNQ2 enhance,KCNQ2 inh,Kir21 confirm,HEK293 Tl flux,others
COC(=O)CN(C)C(=O)c1cccc(OC2CCN(S(=O)(=O)N(C)C)CC2)c1,nt,i,nt,nt,
Cc1cc2c(cc1S(=O)(=O)NCCc1ccccc1)NC(=O)CO2,1.77,i,nt,nt,
O=S(=O)(Nc1ccc(C(F)(F)F)cn1)c1ccccc1,nt,i,nt,nt,
COc1ccc(N2CC(C(=O)N[C@H](C(=O)NC3CCCCC3)C(C)C)CC2=O)cc1 (stereo partly specified),0.04,i,nt,nt,
O=C(CN1CCN(c2ccc(F)cc2)CC1)NC(=O)NCc1ccco1,0.33,i,nt,nt,
O=C(COc1ncnc2ccc(Br)cc12)N1CCOCC1,0.98,i,nt,nt,
CC(Cc1ccccc1)C(=O)Nc1ccc(Br)cc1 (stereo unspecified),0.41,i,nt,nt,
Cc1ccc(-c2nc(CS(=O)(=O)CC(=O)NCCN3CCCC3)c(C)o2)cc1,nt,i,nt,nt,
CN1C(=O)/C(=N\OC(=O)c2cccc3ccccc23)c2ccccc21,5.36*,i,i,i,CHO-K1 ctr=-16.3;KCNQ1 sel pot=-11.8;KCNQ2 pot conf=-19.1;Kir21 spec=-35.5
Cc1ccc(OCCSc2nc3ccccc3n2CC(=O)O)cc1C,nt,i,nt,nt,
Cc1ccc(CSc2cc(C)[nH]c(=O)n2)cc1,nt,i,nt,nt,
Cc1ccc(SC[C@H](Cc2ccccc2)N2CCN(CC(C)C)CCC2=O)cc1,nt,i,nt,nt,
COc1ccc(S(=O)(=O)N2CCCCC2)cc1NC(=O)CCNC(=O)c1ccc(Br)cc1,nt,i,nt,nt,
CCN(CC)CCN(C(=O)c1ccc(Br)s1)c1nc2cc3c(cc2s1)OCCO3,1.96,i,nt,nt,
CC(=O)n1cc(Nc2ccc([N+](=O)[O-])cc2)c2ccccc21,0.03,i,nt,nt,
COc1ccc(CNC(=O)Nc2cccs2)cc1OC,1.92,i,nt,nt,
O=C(NC(=S)Nc1nc(-c2ccccc2)cs1)c1ccco1,5.43*,i,i,i,CHO-K1 ctr=-3.1;KCNQ1 sel pot=80.8*;KCNQ2 pot conf=1.2*;Kir21 spec=-34.9;KCNQ2 W236L MoA=i
Cn1nc(C(=O)Nc2nc(-c3ccc(F)cc3)cs2)ccc1=O,1.87,i,nt,nt,
CCCc1ccc2oc(C(=O)NCc3nnc(C)o3)c(C)c2c1,0.03,i,nt,nt,
Cc1ccc(Nc2cnn(C34CC5CC(CC(CC(=O)O)(C5)C3)C4)c(=O)c2Cl)c(Cl)c1,1.06,i,nt,nt,
CNC(=O)c1c(NC(=O)CCS(=O)(=O)c2ccc(C)cc2)sc(C)c1C,0.64,i,nt,nt,
CC(=O)c1ccccc1NC(=O)COC(=O)/C(=C/c1ccccc1)n1nnnc1C,nt,i,nt,nt,
CCCC[C@H]1COCCS(=O)(=O)N1Cc1ccccc1F,nt,i,nt,nt,
